# Results filed as inconclusive are left out. Unmarked numbers belong to inactive results. Activity calls are given as the source filed them. The call rests on the fitted dose curve; in most records, active means well fitted cell-killing curve with a large enough effect; inconclusive means small, poorly fitted or top-dose-only effect, or effect the other way; inactive means flat fitted curve, though single readings scatter.
# System: OV90
# Experiment: Primary qHTS to identify gynecologic anti-cancer compounds using libraries of approved drugs and bioactive compounds (AID 1345084); further: nearly all actives have a fitted effect of over 55% in size
# Settings: Gynecologic cancer cell panel viability, ATPlite luminescence, 48 h; series mostly up to 57.5 µM; activity change, negative = cytotoxicity: at the top concentration
# Method in brief: (§1)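 Cytotoxicity screen measuring ATP content by luciferase luminescence. Each compound is applied at five concentrations for 48 h at 37 C with 5% CO2.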
# On the % scale 0 is the no-effect control and ±100 the full control effect; potency means the concentration at half of the fitted maximal effect.
Compound,"activity change, negative = cytotoxicity",Potency
CCc1cccc(CC)c1NC(=O)N1Cc2[nH]nc(NC(=O)c3ccc(N4CCN(C)CC4)cc3)c2C1,-12.9%,–
Cc1c(C(=O)Nc2ccc(N3C[C@@H](C)O[C@@H](C)C3)nc2)cccc1-c1ccc(OC(F)(F)F)cc1,-0.301%,–
Nc1ncnc2c1c(-c1cccc(OCc3ccccc3)c1)cn2C1CC(CN2CCC2)C1 (centres undefined),–,22.4 µM (active)
Cc1cc(C(C)Nc2ccccc2)c2nc(N3CCOCC3)cc(=O)n2c1 (centres undefined),-3.87%,–
CN1CCN(c2cccc(Nc3nc4c(-c5ccc(S(C)(=O)=O)cc5)cccn4n3)c2)CC1,-8.02%,–
CC(C)(C)c1nc(-c2cccc(NS(=O)(=O)c3c(F)cccc3F)c2F)c(-c2ccnc(N)n2)s1,-40.1%,–
O[C@@H](COc1cccc2ncccc12)CN1CCN(C2c3ccccc3[C@@H]3[C@H](c4ccccc42)C3(F)F)CC1 (some centres undefined),–,inactive
O=S(=O)(O)c1ccc2cc(N=Nc3cc(S(=O)(=O)O)c4cccnc4c3O)ccc2c1,9.48%,–
N#Cc1ccc(Oc2ccc3c(c2)COB3O)cc1,2.05%,–
OC[C@H]1O[C@@H](OCCc2ccc(O)cc2)[C@H](O)[C@@H](O)[C@H]1O,1.18%,–

# System: PA-1
# Experiment: as above
# Settings: Gynecologic cancer cell panel viability, ATPlite luminescence, 48 h; series mostly up to 57.5 µM; activity change, negative = cytotoxicity: at the top concentration
# Method in brief: as §1
Compound,Potency,"activity change, negative = cytotoxicity"
Nc1ncnc2c1c(-c1cccc(OCc3ccccc3)c1)cn2C1CC(CN2CCC2)C1 (centres undefined),14.1 µM (active),–
Cc1cc(C(C)Nc2ccccc2)c2nc(N3CCOCC3)cc(=O)n2c1 (centres undefined),–,-17.5%
CN1CCN(c2cccc(Nc3nc4c(-c5ccc(S(C)(=O)=O)cc5)cccn4n3)c2)CC1,–,-15.7%
CC(C)(C)c1nc(-c2cccc(NS(=O)(=O)c3c(F)cccc3F)c2F)c(-c2ccnc(N)n2)s1,–,14.2%
O[C@@H](COc1cccc2ncccc12)CN1CCN(C2c3ccccc3[C@@H]3[C@H](c4ccccc42)C3(F)F)CC1 (some centres undefined),inactive,–
N#CC1(c2cccc(C(=O)Nc3cc(Oc4ccc5nc(NC(=O)C6CC6)sc5n4)ccc3F)c2Cl)CC1,10 µM (active),–
O=S(=O)(O)c1ccc2cc(N=Nc3cc(S(=O)(=O)O)c4cccnc4c3O)ccc2c1,–,12.2%
N#Cc1ccc(Oc2ccc3c(c2)COB3O)cc1,–,-9.6%
OC[C@H]1O[C@@H](OCCc2ccc(O)cc2)[C@H](O)[C@@H](O)[C@H]1O,–,-0.432%
